Morphology score and SARS-CoV-2 infection rate data for 31 compounds are collected here from the supplement of paper PMC13380429.

For assay [1], the system named is Vero E6 infected with SARS-CoV-2. Briefly: morphology score (similarity to uninfected cells); higher = more like uninfected cells. The note with it: 24 h.
Assay [2] has the same test system. Briefly: SARS-CoV-2 infection rate relative to infected DMSO; higher = more infection, active = 60 or less. The conditions noted are these: 24 h.

As to `COc1ccc(OC)c2c(=S)c3ccccc3[nH]c12` (10 µM), in assay [1], the morphology score is -0.0609. Moreover, the SARS-CoV-2 infection rate in assay [2] is 106% (inactive).
On the same counts, the results for `N=C(NCCCCCCNC(=N)NC(=N)Nc1ccc(Cl)cc1)NC(=N)Nc1ccc(Cl)cc1` [chlorhexidine] (0.833333 µM) are 0.277 and 58% (active).
`CCCCCCCCCCCCCCCCNc1ccc(C(=O)O)cc1` [cetaben] (10 µM) displayed a morphology score in assay [1] of 0.21. Besides, the SARS-CoV-2 infection rate in assay [2] is 91.5% (inactive).
In the same order, the values of `CO[C@H]1CC=C2CCN3CCC4=C(CC(=O)OC4)[C@]23C1` (10 µM) are 0.059 and 106% (inactive).
In the same order, the values of `CC(C)(Sc1ccc(CCN(CCCCC2CCCCC2)C(=O)NC2CCCCC2)cc1)C(=O)O` (10 µM) are 0.13 and 117% (inactive).
On the same counts, the results for `CC[C@@H]1Cn2c(c3nc(-c4ccccc4)nc-3n(C)c2=O)N1` (10 µM) are 0.14 and 90.5% (inactive).
`CC(=C(CCOC(=O)C(C)C)SSC(CCOC(=O)C(C)C)=C(C)N(C=O)Cc1cnc(C)nc1N)N(C=O)Cc1cnc(C)nc1N` (stereo in doubt) [sulbutiamine] (10 µM) registered a morphology score in assay [1] of 0.0249. Besides, the SARS-CoV-2 infection rate in assay [2] is 100% (inactive).
In assay [1], `C[C@H](N[C@@H](CCc1ccccc1)C(=O)O)C(=O)N1CCC[C@H]1C(=O)O` [enalaprilat] (10 µM) had a morphology score of -0.0398. Moreover, the SARS-CoV-2 infection rate in assay [2] was 107% (inactive).
For `FC(F)c1nc2ccccc2n1-c1nc(N2CCOCC2)nc(N2CCOCC2)n1` (10 µM), the morphology score in assay [1] was -0.0463. The SARS-CoV-2 infection rate in assay [2] is 108% (inactive).
In the same order, the values of `O=C1c2cc(Cl)ccc2OC2CCON12` (configuration not stated) [seclazone] (10 µM) are 0.0763 and 102% (inactive).
In the same order, the values of `CCOC(=O)C1=C[C@]2(CC)CCCN3CCc4c(n1c1ccccc41)[C@@H]32` [vinpocetine] (10 µM) are 0.176 and 102% (inactive).
In the same order, the values of `CC(C)(C)Sc1c(CC(C)(C)C(=O)O)n(Cc2ccc(Cl)cc2)c2ccc(OCc3ccc4ccccc4n3)cc12` [quiflapon] (10 µM) are -0.04 and 106% (inactive).
Turning to `O=C(NCC1CCOCC1)c1cnc(Nc2ccc(Cl)cc2Cl)nc1C(F)(F)F` (10 µM), the morphology score in assay [1] came out at 0.326. In addition, the SARS-CoV-2 infection rate in assay [2] was 96% (inactive).
On the same counts, the results for `CC(C)(O)CC(=O)NCCn1ccc2ncnc(Nc3ccc(Oc4cccc(C(F)(F)F)c4)c(Cl)c3)c21` (10 µM) are -0.138 and 114% (inactive).
On the same counts, the results for `NC(=O)Nc1cc(-c2cccc(F)c2)sc1C(=O)N[C@H]1CCCNC1` (0.833333 µM) are 0.11 and 106% (inactive).
In the same order, the values of `CC(=O)NCCC(=O)N[C@@H](Cc1c[nH]cn1)C(=O)O` [N-acetylcarnosine] (10 µM) are -0.122 and 116% (inactive).
In assay [1], `CCn1c(O)nnc1-c1ccc(Cl)cc1` [5-(4chlorophenyl)-4-ethyl-2,4-dihydro-3H-1,2,4-triazol-3-one] (0.833333 µM) showed a morphology score of 0.0166. The SARS-CoV-2 infection rate in assay [2] is 110% (inactive).
In the same order, the values of `O=C(CCc1ccc(O)cc1)c1c(O)cc(O)cc1O` [phloretin] (10 µM) are 0.241 and 104% (inactive).
On the same counts, the results for `NC(=S)N/N=C/c1ccncc1` [perchlozone] (10 µM) are -0.0589 and 114% (inactive).
`CCCCCCCN(CC)CCC[C@@H](O)c1ccc(NS(C)(=O)=O)cc1` (racemic) [ibutilide] (10 µM) registered a morphology score in assay [1] of 0.189. In addition, the SARS-CoV-2 infection rate in assay [2] was 107% (inactive).
On the same counts, the results for `O=C(Nc1cccc2c(=O)cc(-c3nnn[nH]3)oc12)c1ccc(OCCCCc2ccccc2)cc1` [pranlukast] (10 µM) are 0.0454 and 111% (inactive).
In the case of `Cc1cc(N2CCOCC2)ccc1Nc1nc(NC2CCCCC2)c2nc[nH]c2n1` (10 µM), the morphology score in assay [1] was -0.0587. Further, the SARS-CoV-2 infection rate in assay [2] is 90.5% (inactive).
`O=C1CCC[C@@H]2[C@H]3C[C@@H](CN12)[C@@H]1CCCCN1C3` [lupanine] (10 µM) registered a morphology score in assay [1] of -0.065. Besides, the SARS-CoV-2 infection rate in assay [2] was 102% (inactive).
As to `O=C(Nc1ccccc1)c1ccccc1O` [salicylanilide] (10 µM), the morphology score in assay [1] is -0.148. Also, the SARS-CoV-2 infection rate in assay [2] is 110% (inactive).
On the same counts, the results for `COC(=O)Nc1ccc(-c2nc(N3CCOCC3)c3cnn(C4CCN(C(=O)OC)CC4)c3n2)cc1` (0.833333 µM) are 0.00734 and 120% (inactive).
`Cn1c2cc([S+](C)[O-])sc2c2cnn(Cc3cccc(N)c3)c(=O)c21` (configuration not stated) (10 µM) returned a morphology score in assay [1] of 0.0427. Further, the SARS-CoV-2 infection rate in assay [2] is 107% (inactive).
In the same order, the values of `Cc1ccc(-c2ncc(Cl)cc2-c2ccc(S(C)(=O)=O)cc2)cn1` [etoricoxib] (10 µM) are -0.139 and 114% (inactive).
On the same counts, the results for `c1ccc(Oc2nc(NC3CCCCC3)c3[nH]cnc3n2)cc1` (0.833333 µM) are 0.191 and 104% (inactive).
`O=C1NS(=O)(=O)c2ccccc21` [saccharin] (10 µM) gave a morphology score in assay [1] of -0.085. In addition, the SARS-CoV-2 infection rate in assay [2] was 106% (inactive).
Consider `CN[C@@H]1[C@H](O)[C@H](NC)[C@H]2O[C@@]3(O)C(=O)C[C@@H](C)O[C@H]3O[C@@H]2[C@H]1O` [spectinomycin] (0.833333 µM), for which the morphology score in assay [1] worked out at 0.0353. Further, the SARS-CoV-2 infection rate in assay [2] is 102% (inactive).
In the same order, the values of `CN1CCCCC1CCN1c2ccccc2Sc2ccc([S+](C)[O-])cc21` (configuration not stated) [mesoridazine] (10 µM) are 0.323 and 91% (inactive).
